FUS suppressor = rescues growth of FUS-expressing yeast | S. cerevisiae FUS-expressing, growth rescue, OD600, 24 h | Potency, µM (highest dose often 76.6 µM), most hits filed as activators | 0.24% of 390,000 active | AID 1347120;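 also: potency is read from the fitted curve at half-maximal effect; plate controls were DMSO vehicle for no effect and reference control for full effect; nearly all actives have a fitted effect of over 55% in size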
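S. cerevisiae expressing FUS from galactose induction served as the toxicity model. Growth after 24hr at 30C, read as absorbance at 600 nm, indicates suppression of toxicity; compounds dosed at several concentrations.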
aSyn yeast inh = alpha-synuclein toxicity inhibition in yeast | Yeast expressing alpha-synuclein, growth rescue, BacTiter-Glo, 24 h | Potency, µM (series often up to 46.1 µM), without a hit: top-dose growth rescue (activation), usual class: activators | 0.14% of 370,000 active | AID 652106; also: potency is read from the fitted curve at half-maximal effect; % of control where 0% means no effect; nearly all actives have a fitted effect of over 65% in size
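Galactose-induced alpha-syn yeast (OD600=0.02, raffinose-pregrown) + pinned cpd, 24 hr, 30 deg C; growth by BacTiter-Glo luminescence. Growth restoration scores as activation.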
TDP43 rescue = TDP-43 toxicity inhibition in yeast; TDP-43 expressing yeast growth rescue, BacTiter-Glo, 24 h; Potency, µM (titrated, usually from 46.1 µM), for inactives: at the top dose growth rescue (activation), usual class: activators; 1.8% of 410,000 active; also: potency is read from the fitted curve at half-maximal effect; % of control where 0% means no effect; nearly all actives have a fitted effect of over 50% in size
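Yeast expressing TDP-43 (pregrown in raffinose, seeded at OD600=0.02 in galactose medium) exposed to compounds 24 hr at 30 deg C. Growth read by BacTiter-Glo luminescence; rescue of toxicity appears as increased signal.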
LDHA inh = inhibitors of human lactate dehydrogenase A | activity change, % (values are at about 110 or 230 µM) | purified LDHA, NADH/diaphorase-resazurin fluorescence; active compounds read low | 0.15% of 480,000 active; in the data active = activity change below about -30%; inconclusive = mostly about -25% to -30%;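 also: plate controls were DMSO wells for no effect and wells without enzyme for full effect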
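Human LDH5 at 2 nM final in Tris HCl pH 7.4 with 0.06 mM NADH and 0.2 mM pyruvate, reacted 5 minutes at room temperature. Remaining NADH coupled via diaphorase/resazurin; resorufin fluorescence read at 0 and 20 minutes, normalized to enzyme-free and DMSO wells.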
PTHR1 ag = activates the human parathyroid hormone receptor PTHR1; AID 743266; HEK293 GP2 PTHR1 cells, GloSensor cAMP luminescence, 1 h; Potency, µM (doses to about 115 µM), without a hit: top-dose activation, usual class: activators; Q03431; 0.075% of 410,000 active; also: potency is read from the fitted curve at half-maximal effect; nearly all actives have a fitted effect of over 55% in size
Target sequence (Q03431 whole entry, looked up): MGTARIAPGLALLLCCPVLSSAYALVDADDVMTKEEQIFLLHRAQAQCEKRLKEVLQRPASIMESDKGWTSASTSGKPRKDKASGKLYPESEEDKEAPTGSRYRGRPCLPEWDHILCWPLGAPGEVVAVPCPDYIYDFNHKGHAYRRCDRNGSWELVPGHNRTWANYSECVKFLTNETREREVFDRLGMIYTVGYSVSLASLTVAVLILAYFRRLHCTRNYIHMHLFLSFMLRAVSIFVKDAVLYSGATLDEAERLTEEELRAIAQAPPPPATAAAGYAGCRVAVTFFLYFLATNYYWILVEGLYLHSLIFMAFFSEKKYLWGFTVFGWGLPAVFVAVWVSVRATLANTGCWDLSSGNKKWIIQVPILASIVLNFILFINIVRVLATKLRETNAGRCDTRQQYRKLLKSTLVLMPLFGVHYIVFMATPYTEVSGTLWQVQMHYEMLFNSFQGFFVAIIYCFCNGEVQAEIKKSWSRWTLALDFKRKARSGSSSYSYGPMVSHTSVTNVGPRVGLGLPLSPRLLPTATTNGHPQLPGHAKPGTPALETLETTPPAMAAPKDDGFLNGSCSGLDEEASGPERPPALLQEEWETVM
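HEK-293-derived GP2 cells expressing PTHR1 and a GloSensor cAMP reporter, 3,000/well, plated overnight, given luciferin plus IBMX (each 0.5 mM as added) for 1 h at 37 °C, then compound for 1 h at 37 °C. Luminescence was read after 15 min at room temperature.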
Abeta yeast res = A-beta toxicity reversal in yeast. 0.063% of 410,000 active. yeast expressing A-beta42, growth rescue, OD600, 48 h; response scale: 0% DMSO, 100% iron-clioquinol control. Potency, µM (titrated, usually from 46.1 µM), usual class: activators; also: potency is read from the fitted curve at half-maximal effect; nearly all actives have a fitted effect of over 55% in size
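Growth rescue measured by 600 nm absorbance after 48 h yeast culture at 30 C with compound. Values normalized between DMSO and an equimolar ferric chloride plus clioquinol control.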
Active calls of the source: *; [ ] = dose if it differs, or a comment. The list is not random: actives were taken first. Their share in the collection is about 1.9%. Unless noted, calls follow the shape of the dose curve; as a rule, active = well fitted curve in the direction sought with a large enough effect; inconclusive = small, poorly fitted or top-dose-only effect, or another doubt; inactive = no such curve, though single readings can be large; an effect the other way counts as inactive or inconclusive.

`CC(NC(=O)/C(C#N)=C\c1ccc(C(C)(C)C)cc1)c1ccccc1` (stereo not given) gave LDHA inh 2.
`CC(NC(=O)CSc1ccc2ccccc2n1)C1CC1` (stereo not given) gave LDHA inh 5.
For COc1cccc(-c2nc(N3CC(C)CC(C)C3)c3ccccc3n2)c1O (stereo not given) the results were FUS suppressor inactive, aSyn yeast inh 7%, TDP43 rescue 13µM*, LDHA inh -4, PTHR1 ag inactive and Abeta yeast res inactive.
`c1ccc2c(c1)OCC(c1csc3ncnc(N4CCCC4)c13)O2` (stereo not given) gave FUS suppressor inactive, aSyn yeast inh 8%, TDP43 rescue 22µM*, LDHA inh 0, PTHR1 ag -22% and Abeta yeast res inactive.
For O=C(NCCOc1ccccc1Cl)c1ncn[nH]1 the results were FUS suppressor inactive, aSyn yeast inh 2%, TDP43 rescue 8%, LDHA inh -5, PTHR1 ag inactive and Abeta yeast res inactive.
CCOC(=O)c1nnn(-c2nonc2N)c1CSc1ccccc1 was read as FUS suppressor inactive, aSyn yeast inh 14%, TDP43 rescue inconclusive, LDHA inh -3, PTHR1 ag inactive and Abeta yeast res inactive.
Screening CCOc1cccc(NC(=O)C2CC(=O)N(C)C(=Nc3ccc(F)cc3)S2)c1 (stereo not given) returned FUS suppressor inactive, TDP43 rescue 25µM*, LDHA inh -8, PTHR1 ag -22% and Abeta yeast res 16µM*.
Screening COc1ccc(-c2nc3cnccn3c2Nc2ccc3c(c2)OCO3)cc1 returned FUS suppressor 28µM*, aSyn yeast inh 6%, TDP43 rescue 24%, LDHA inh 7, PTHR1 ag -10% and Abeta yeast res inactive.
Cc1cc(=O)oc2cc(OCC(=O)NCC3(N4CCN(C)CC4)CCCCC3)ccc12 was read as LDHA inh -2.
`Cc1cc(C)c(NS(=O)(=O)c2ccc3c(c2)CC(C)N3C(=O)C2CCC2)c(C)c1` (stereo not given) gave FUS suppressor inconclusive, TDP43 rescue 11µM*, LDHA inh -2, PTHR1 ag -15% and Abeta yeast res inactive.
For CCOC(=O)C1=C(Nc2ccccc2)O/C(=C\c2ccc(OC(F)F)cc2OC(F)F)C1=O the results were LDHA inh 6.
`CCN(CC)c1ccc(C(=C2C=CC(=[N+](CC)CC)C=C2)c2ccccc2)cc1` gave aSyn yeast inh -74%, TDP43 rescue -96%, LDHA inh 14, PTHR1 ag -38% and Abeta yeast res inactive.
COc1ccccc1OCCC(=O)OCc1ccc(Cl)cc1 was read as LDHA inh 6.
COc1ccccc1NC(=O)CSc1nnc(C2CCCCC2)o1 was read as FUS suppressor inactive, aSyn yeast inh 5%, TDP43 rescue 18µM*, LDHA inh -7, PTHR1 ag -1% and Abeta yeast res inconclusive.
`COc1ccccc1C(=O)OCn1nnc2ccccc2c1=O` gave FUS suppressor inactive, aSyn yeast inh 2%, TDP43 rescue 22%, LDHA inh -2, PTHR1 ag inactive and Abeta yeast res inactive.
COc1cc(C(=O)OCC(=O)Nc2ccc3c(c2)OC(F)(F)O3)ccc1OCc1c(C)noc1C was read as FUS suppressor inactive, aSyn yeast inh 1%, TDP43 rescue 35µM*, LDHA inh -3, PTHR1 ag -2% and Abeta yeast res inactive.
Screening NC(=S)N/N=C/c1ccc(-c2ccccc2)o1 returned FUS suppressor inactive, aSyn yeast inh 10%, TDP43 rescue 11µM*, LDHA inh -5, PTHR1 ag -4% and Abeta yeast res inconclusive.
`Cc1ccc(CN(c2ccc(C(=O)NCc3ccccc3C)cc2)S(C)(=O)=O)cc1` gave LDHA inh -3.
CNC(=O)c1cc2c(ccc3ccccc32)o1 was read as FUS suppressor inactive, aSyn yeast inh 11µM*, TDP43 rescue inconclusive, LDHA inh -3, PTHR1 ag -12% and Abeta yeast res inactive.
Cc1cc(C(=O)OCn2nnc3ccccc3c2=O)c(C)o1 was read as FUS suppressor inactive, aSyn yeast inh 21%, TDP43 rescue 14µM*, LDHA inh 9, PTHR1 ag -19%[57.5 µM] and Abeta yeast res inconclusive.
Screening O=C(NCCS(=O)(=O)c1ccc(Br)cc1)c1ccc(Cl)cc1 returned FUS suppressor inactive, aSyn yeast inh -2%, TDP43 rescue -9%, LDHA inh -12, PTHR1 ag -72% and Abeta yeast res inactive.
For Cc1cc(C)c2nc(NNC(=O)c3ccc(S(=O)(=O)N4CC(C)CC(C)C4)cc3)sc2c1 (stereo not given) the results were FUS suppressor inactive, aSyn yeast inh 1%, TDP43 rescue 5µM*, LDHA inh -5, PTHR1 ag -39% and Abeta yeast res inactive.
For COc1cc(/C=C/C(=O)c2ccccc2)cc(OC)c1OC the results were FUS suppressor inactive.
`O=C(COC(=O)/C=C/c1ccc(Cl)c(Cl)c1)NC1CCS(=O)(=O)C1` (stereo not given) gave aSyn yeast inh 0%, TDP43 rescue 7%, LDHA inh -5, PTHR1 ag -2% and Abeta yeast res inactive.
`Clc1ccc(C2C=C(c3ccccc3)Nc3ncnn32)c(Cl)c1` (stereo not given) gave LDHA inh -5.
COC(=O)C(C)Oc1ccc2c(=O)c(-c3ccc4c(c3)OCCO4)coc2c1 (stereo not given) was read as LDHA inh -34*.
`COc1cc(C=C(C#N)c2ccc([N+](=O)[O-])cc2)ccc1O` gave FUS suppressor inactive, aSyn yeast inh -15%, TDP43 rescue 4µM*, LDHA inh 7, PTHR1 ag -2% and Abeta yeast res inactive.
`N#CCSc1nnc(-c2ccccc2F)n1-c1ccccc1` gave LDHA inh -2.
Screening Nc1nonc1C(=O)N/N=C/c1cc(Br)ccc1O returned FUS suppressor inactive, aSyn yeast inh inconclusive, TDP43 rescue 2.8µM*, LDHA inh 1, PTHR1 ag -12% and Abeta yeast res 10µM*.
